# Source: PubChem BioAssay AID1159580 (chemical genetic matrix, 2015)
# The whole screen tested about 5,500 compounds, of which about 2,000 (36%) were called active. Inconclusive results (about 18%) are left out. This is one part of the list. Values without a mark were called inactive. Rule as the data show it: active = normalized growth mostly below about 0.91 (no sharp cut-off); inconclusive = no clear call, values can overlap the other calls; inactive = mostly above about 0.92.
# Assay: chemical genetic growth profiling, strain panel (AID 1159580);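 also: tested at 20 µM; growth read once vehicle control cultures reached saturation at 30 °C; 1 = growth at the plate median or of vehicle wells; lower values mean less growth of the strain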
# Settings: S. cerevisiae deletion strains, growth OD
# [1] = locus YAR019C, strain CDC15, stronger effect = lower value
# [2] = locus YBL105C, strain PKC1, stronger effect = lower value
# [3] = locus YBR135W, strain CKS1, stronger effect = lower value
# [4] = locus YBR136W, strain MEC1, stronger effect = lower value
# [5] = locus YBR160W, strain CDC28, stronger effect = lower value
# [6] = locus YDL017W, strain CDC7, stronger effect = lower value
# [7] = locus YDL028C, strain MPS1, stronger effect = lower value
# [8] = locus YDL101C, strain DUN1, stronger effect = lower value
# [9] = locus YDL108W, strain KIN28, stronger effect = lower value
# [10] = locus YDL132W, strain cdc53, stronger effect = lower value
# [11] = locus YDL214C, strain PRR2, stronger effect = lower value
# [12] = locus YDR052C, strain DBF4, stronger effect = lower value
# [13] = locus YDR054C, strain cdc34, stronger effect = lower value
# [14] = locus YDR226W, strain ADK1, stronger effect = lower value
# [15] = locus YDR477W, strain SNF1, stronger effect = lower value
# [16] = locus YER123W, strain YCK3, stronger effect = lower value
# [17] = locus YER133W, strain GLC7, stronger effect = lower value
# [18] = locus YFL009W, strain cdc4, stronger effect = lower value
# [19] = locus YFL029C, strain CAK1, stronger effect = lower value
# [20] = locus YFR003C, strain YPI1, stronger effect = lower value
# [21] = locus YFR019W, strain FAB1, stronger effect = lower value
# [22] = locus YFR028C, strain CDC14, stronger effect = lower value
# [23] = locus YGR040W, strain KSS1, stronger effect = lower value
# [24] = locus YGR052W, strain FMP48, stronger effect = lower value
# [25] = locus YGR092W, strain DBF2, stronger effect = lower value
# [26] = locus YHR030C, strain SLT2, stronger effect = lower value
# [27] = locus YHR079C, strain IRE1, stronger effect = lower value
# [28] = locus YHR082C, strain KSP1, stronger effect = lower value
# [29] = locus YHR205W, strain SCH9, stronger effect = lower value
# [30] = locus YIL147C, strain SLN1, stronger effect = lower value
# [31] = locus YJL095W, strain BCK1, stronger effect = lower value
# [32] = locus YJL128C, strain PBS2, stronger effect = lower value
# [33] = locus YJL157C, strain FAR1, stronger effect = lower value
# [34] = locus YJR016C, strain ILV3, stronger effect = lower value
# [35] = locus YJR066W, strain TOR1 (second series), stronger effect = lower value
# [36] = locus YJR066W, strain TOR1, stronger effect = lower value
# [37] = locus YKL048C, strain ELM1, stronger effect = lower value
# [38] = locus YKL067W, strain YNK1, stronger effect = lower value
# [39] = locus YKL101W, strain HSL1, stronger effect = lower value
# [40] = locus YKL193C, strain SDS22, stronger effect = lower value
# [41] = locus YKL203C, strain TOR2, stronger effect = lower value
# [42] = locus YLR113W, strain HOG1, stronger effect = lower value
# [43] = locus YLR133W, strain CKI1, stronger effect = lower value
# [44] = locus YLR403W, strain SFP1, stronger effect = lower value
# [45] = locus YML070W, strain DAK1, stronger effect = lower value
# [46] = locus YMR001C, strain CDC5, stronger effect = lower value
# [47] = locus YMR205C, strain PFK2 (second series), stronger effect = lower value
# [48] = locus YMR277W, strain FCP1, stronger effect = lower value
# [49] = locus YNL006W, strain LST8, stronger effect = lower value
# [50] = locus YNL020C, strain ARK1, stronger effect = lower value
# [51] = locus YNL161W, strain CBK1, stronger effect = lower value
# [52] = locus YNL183C, strain NPR1, stronger effect = lower value
# [53] = locus YNL207W, strain RIO2, stronger effect = lower value
# [54] = locus YNL222W, strain SSU72, stronger effect = lower value
# [55] = locus YNL307C, strain MCK1 (second series), stronger effect = lower value
# [56] = locus YOL078W, strain AVO1, stronger effect = lower value
# [57] = locus YOL136C, strain PFK27, stronger effect = lower value
# [58] = locus YOR061W, strain CKA2, stronger effect = lower value
# [59] = locus YOR119C, strain RIO1, stronger effect = lower value
# [60] = locus YOR231W, strain MKK1, stronger effect = lower value
# [61] = locus YOR329C, strain SCD5, stronger effect = lower value
# [62] = locus YPL031C, strain PHO85, stronger effect = lower value
# [63] = locus YPL153C, strain RAD53, stronger effect = lower value
# [64] = locus YPL204W, strain HRR25, stronger effect = lower value
# [65] = locus YPL209C, strain IPL1, stronger effect = lower value
# [66] = locus YPL256C, strain CLN2, stronger effect = lower value
# [67] = locus YPR025C, strain CCL1, stronger effect = lower value
# [68] = locus YPR106W, strain ISR1, stronger effect = lower value
# [69] = locus YPR111W, strain DBF20, stronger effect = lower value
# [70] = strain NNK1, stronger effect = lower value
# [71] = strain TSCII, stronger effect = lower value
smiles,measurement,setting,value
CSC(=N)N,normalized growth,"locus YAL040C, strain CLN3, stronger effect = lower value",0.992
same,normalized growth,"locus YCL061C, strain MRC1 (second series), stronger effect = lower value",1.01
same,normalized growth,"locus YDR150W, strain NUM1, stronger effect = lower value",1.01
same,normalized growth,"locus YDR363W, strain ESC2, stronger effect = lower value",1.02
same,normalized growth,"locus YER002W, strain NOP16, stronger effect = lower value",0.984
same,normalized growth,"locus YGR078C, strain PAC10, stronger effect = lower value",1.01
same,normalized growth,"locus YMR307W, strain GAS1, stronger effect = lower value",1.01
same,normalized growth,"locus YNL153C, strain GIM3, stronger effect = lower value",1.01
same,normalized growth,"locus YNL175C, strain NOP13, stronger effect = lower value",1.01
same,normalized growth,"locus YNL197C, strain WHI3, stronger effect = lower value",1
same,normalized growth,"locus YNL224C, strain SQS1, stronger effect = lower value",1
same,normalized growth,"locus YOR083W, strain WHI5 (second series), stronger effect = lower value",1.01
same,normalized growth,"locus YPL241C, strain CIN2, stronger effect = lower value",1.01
C/C(=N/NC(N)=S)c1ccc(Oc2c(Cl)cncc2Cl)cc1,normalized growth,[1],0.997
same,normalized growth,[2],0.993
same,normalized growth,[3],0.983
same,normalized growth,[4],0.986
same,normalized growth,[5],0.989
same,normalized growth,[6],0.987
same,normalized growth,[7],0.992
same,normalized growth,[8],0.988
same,normalized growth,[9],0.987
same,normalized growth,[10],0.994
same,normalized growth,[11],1.01
same,normalized growth,[12],0.989
same,normalized growth,[13],0.978
same,normalized growth,[14],0.988
same,normalized growth,[15],0.999
same,normalized growth,[16],0.989
same,normalized growth,[17],0.969
same,normalized growth,[18],0.983
same,normalized growth,[19],1
same,normalized growth,[20],0.991
same,normalized growth,[21],0.99
same,normalized growth,[22],0.993
same,normalized growth,[23],0.989
same,normalized growth,[24],1.06
same,normalized growth,[25],0.97
same,normalized growth,[26],1.05
same,normalized growth,[27],0.932
same,normalized growth,[28],1.24
same,normalized growth,[29],1.07
same,normalized growth,[30],0.984
same,normalized growth,[31],0.944
same,normalized growth,[32],1.02
same,normalized growth,[33],0.993
same,normalized growth,[34],0.995
same,normalized growth,[35],0.953
same,normalized growth,[36],1.2
same,normalized growth,[37],1.03
same,normalized growth,[38],1.02
same,normalized growth,[39],1.03
same,normalized growth,[40],0.991
same,normalized growth,[41],1.06
same,normalized growth,[42],1.01
same,normalized growth,[43],1.01
same,normalized growth,[44],0.97
same,normalized growth,[45],1.01
same,normalized growth,[46],0.989
same,normalized growth,[47],1.03
same,normalized growth,[48],0.997
same,normalized growth,[49],0.993
same,normalized growth,[50],1.01
same,normalized growth,[51],1
same,normalized growth,[52],0.996
same,normalized growth,[53],0.995
same,normalized growth,[54],0.998
same,normalized growth,[55],1
same,normalized growth,[56],0.998
same,normalized growth,[57],1.02
same,normalized growth,[58],0.994
same,normalized growth,[59],1.02
same,normalized growth,[60],0.973
same,normalized growth,[61],0.991
same,normalized growth,[62],0.983
same,normalized growth,[63],0.953
same,normalized growth,[64],0.972
same,normalized growth,[65],0.998
same,normalized growth,[66],0.99
same,normalized growth,[67],0.988
same,normalized growth,[68],1
same,normalized growth,[69],1.02
same,normalized growth,[70],1.03
same,normalized growth,[71],0.994
COc1ccc(NC(=O)O/N=C(/N)c2ccc(Oc3c(Cl)cncc3Cl)cc2)cc1,normalized growth,[1],0.966
same,normalized growth,[2],0.974
same,normalized growth,[3],0.975
same,normalized growth,[4],0.982
same,normalized growth,[5],0.976
same,normalized growth,[6],0.98
same,normalized growth,[7],0.987
same,normalized growth,[8],0.969
same,normalized growth,[9],0.99
same,normalized growth,[10],0.966
same,normalized growth,[11],0.825
same,normalized growth,[12],0.986
same,normalized growth,[13],0.959
same,normalized growth,[14],0.965
same,normalized growth,[15],0.758
same,normalized growth,[16],0.575 (active)
same,normalized growth,[17],0.751
same,normalized growth,[18],0.963
same,normalized growth,[19],0.971
same,normalized growth,[20],0.972
same,normalized growth,[21],0.527 (active)
same,normalized growth,[22],0.963
same,normalized growth,[23],0.751
same,normalized growth,[24],0.694
same,normalized growth,[25],0.706
same,normalized growth,[26],0.71 (active)
same,normalized growth,[27],0.618
same,normalized growth,[28],0.805
same,normalized growth,[29],0.743
same,normalized growth,[30],0.963
same,normalized growth,[31],0.578
same,normalized growth,[32],0.971
same,normalized growth,[33],0.805
same,normalized growth,[34],0.975
same,normalized growth,[35],0.572 (active)
same,normalized growth,[36],0.69
same,normalized growth,[37],0.95
same,normalized growth,[38],0.866
same,normalized growth,[39],0.881
same,normalized growth,[40],0.97
same,normalized growth,[41],0.806
same,normalized growth,[42],0.604 (active)
same,normalized growth,[43],0.825
same,normalized growth,[44],0.756
same,normalized growth,[45],0.804
same,normalized growth,[46],0.958
same,normalized growth,[47],0.898
same,normalized growth,[48],0.977
same,normalized growth,[49],0.981
same,normalized growth,[50],0.856
same,normalized growth,[51],0.962
same,normalized growth,[52],0.593
same,normalized growth,[53],0.957
same,normalized growth,[54],0.965
same,normalized growth,[55],0.745
same,normalized growth,[56],0.973
same,normalized growth,[57],0.793
same,normalized growth,[58],0.87
same,normalized growth,[59],0.781
same,normalized growth,[60],0.661
same,normalized growth,[61],0.971
same,normalized growth,[62],0.726
same,normalized growth,[63],0.728
same,normalized growth,[64],0.676
same,normalized growth,[65],0.963
same,normalized growth,[66],0.676 (active)
same,normalized growth,[67],0.965
same,normalized growth,[68],0.98
same,normalized growth,[69],1
same,normalized growth,[70],1
same,normalized growth,[71],0.975
